Some targets named below: BARHL2 DBD T278V (EMX1) (human, UniProt Q9NY43 227-293, T278V); BARHL2 DBD T285M (NANOG) (human, UniProt Q9NY43 227-293, T285M); BARHL2 DBD T285A (LBX1) (human, UniProt Q9NY43 227-293, T285A).
Holding throughout (test): HT-SELEX; SELEX buffer: 10.4 mM Tris-HCl pH 7.5, 51.4 mM NaCl, 1.4 mM MgCl2, 4% glycerol, 100 uM EGTA, 0.7 mM DTT, 3.7 ug/ml poly-dI-dC, 1.4 uM ZnSO4; room temperature (2); high values mean tight binding
Holding throughout (conditions): protein: recombinant; dsDNA, one strand shown

Experiment [1] addresses BARHL2 DBD ctrl (unmutated, SELEX) (human, UniProt Q9NY43 227-293).
Experiment [2] addresses BARHL2 DBD T278I/T285N (HMX3) (human, UniProt Q9NY43 227-293, T278I;T285N).
For experiment [3], the target named is BARHL2 DBD T278I (NKX1.2) (human, UniProt Q9NY43 227-293, T278I).
Experiment [4] deals with BARHL2 DBD T278I/T285V (HOXB13) (human, UniProt Q9NY43 227-293, T278I;T285V).
Experiment [5] deals with BARHL2 DBD T278N/T285I (PBX1) (human, UniProt Q9NY43 227-293, T278N;T285I).
Experiment [6] has as its target BARHL2 DBD T278V/T285A (ALX4) (human, UniProt Q9NY43 227-293, T278V;T285A).
Experiment [7] deals with BARHL2 DBD T278I/T285M (HOXA3) (human, UniProt Q9NY43 227-293, T278I;T285M).
For experiment [8], the target named is BARHL2 DBD T278V/T285M (MEOX2) (human, UniProt Q9NY43 227-293, T278V;T285M).
For experiment [9], the target named is BARHL2 DBD T278I/T285A (CDX1) (human, UniProt Q9NY43 227-293, T278I;T285A).
Experiment [10] addresses BARHL2 DBD T278I/T285S (DLX1) (human, UniProt Q9NY43 227-293, T278I;T285S).
In experiment [11] the target is BARHL2 DBD T278N/T285Q (SIX6) (human, UniProt Q9NY43 227-293, T278N;T285Q).
Experiment [12] concerns the target BARHL2 DBD T278N/T285R (PKNOX1) (human, UniProt Q9NY43 227-293, T278N;T285R).

The values that follow come from publication PMC11996681, “Interfacial water confers transcription factors with dinucleotide specificity”.

Sequence of BARHL2 DBD T285M (NANOG) (Q9NY43 227-293 T285M): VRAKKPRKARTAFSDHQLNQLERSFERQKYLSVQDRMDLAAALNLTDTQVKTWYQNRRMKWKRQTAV
Sequence of BARHL2 DBD T278N/T285Q (SIX6) (Q9NY43 227-293 T278N/T285Q): as the sequence (Q9NY43 227-293 T285M) above, with T52N, M59Q counted along it
Sequence of BARHL2 DBD T278I/T285V (HOXB13) (Q9NY43 227-293 T278I/T285V): as the sequence (Q9NY43 227-293 T285M) above, with T52I, M59V counted along it
Sequence of BARHL2 DBD T278I/T285A (CDX1) (Q9NY43 227-293 T278I/T285A): as the sequence (Q9NY43 227-293 T285M) above, with T52I, M59A counted along it
Sequence of BARHL2 DBD T278I/T285S (DLX1) (Q9NY43 227-293 T278I/T285S): as the sequence (Q9NY43 227-293 T285M) above, with T52I, M59S counted along it
Sequence of BARHL2 DBD ctrl (unmutated, SELEX) (Q9NY43 227-293, stated change not applied): as the sequence (Q9NY43 227-293 T285M) above, with M59T counted along it
Sequence of BARHL2 DBD T278V/T285A (ALX4) (Q9NY43 227-293 T278V/T285A): as the sequence (Q9NY43 227-293 T285M) above, with T52V, M59A counted along it
Sequence of BARHL2 DBD T278N/T285R (PKNOX1) (Q9NY43 227-293 T278N/T285R): as the sequence (Q9NY43 227-293 T285M) above, with T52N, M59R counted along it
Sequence of BARHL2 DBD T278V (EMX1) (Q9NY43 227-293 T278V): as the sequence (Q9NY43 227-293 T285M) above, with T52V, M59T counted along it
Sequence of BARHL2 DBD T285A (LBX1) (Q9NY43 227-293 T285A): as the sequence (Q9NY43 227-293 T285M) above, with M59A counted along it
Sequence of BARHL2 DBD T278I/T285M (HOXA3) (Q9NY43 227-293 T278I/T285M): as the sequence (Q9NY43 227-293 T285M) above, with T52I counted along it
Sequence of BARHL2 DBD T278N/T285I (PBX1) (Q9NY43 227-293 T278N/T285I): as the sequence (Q9NY43 227-293 T285M) above, with T52N, M59I counted along it
Sequence of BARHL2 DBD T278I/T285N (HMX3) (Q9NY43 227-293 T278I/T285N): as the sequence (Q9NY43 227-293 T285M) above, with T52I, M59N counted along it
Sequence of BARHL2 DBD T278V/T285M (MEOX2) (Q9NY43 227-293 T278V/T285M): as the sequence (Q9NY43 227-293 T285M) above, with T52V counted along it
Sequence of BARHL2 DBD T278I (NKX1.2) (Q9NY43 227-293 T278I): as the sequence (Q9NY43 227-293 T285M) above, with T52I, M59T counted along it

For the sequence TAATTG, the binding signal came out at 43.5 fold enrichment in experiment [1]; 17.6 fold enrichment in [2]; 11.2 fold enrichment with BARHL2 DBD T278V (EMX1); 13.1 fold enrichment in experiment [3]; 6 fold enrichment with BARHL2 DBD T285M (NANOG); 13.3 fold enrichment in [4]. For the same sequence, the binding signal is 10.4 fold enrichment in experiment [5]; 4.9 fold enrichment in [6]; 11.5 fold enrichment in experiment [7]; 8.5 fold enrichment in [8]; 14 fold enrichment in experiment [9]; 16.2 fold enrichment in experiment [10]. Also, the binding signal came to 5.8 fold enrichment in experiment [11], 8 fold enrichment with BARHL2 DBD T285A (LBX1) and 1.8 fold enrichment in experiment [12].
For TAATCG, the binding signal in experiment [1] was determined as 9.7 fold enrichment; in experiment [2], 12.6 fold enrichment; in the experiment with BARHL2 DBD T278V (EMX1) it was 8 fold enrichment; in experiment [3] it was 9.4 fold enrichment; in the experiment with BARHL2 DBD T285M (NANOG), 7.6 fold enrichment; in [4] it was 5.9 fold enrichment. Moreover, the binding signal in [5] came to 8.1 fold enrichment; in [6], 5.1 fold enrichment; in experiment [7] it was 11.4 fold enrichment; in experiment [8] it was 8.5 fold enrichment; in experiment [9] it was 9.9 fold enrichment; in experiment [10] it was 10.9 fold enrichment. The binding signal in experiment [11] turned out to be 6.7 fold enrichment; with BARHL2 DBD T285A (LBX1), 9 fold enrichment; in experiment [12], 2.6 fold enrichment.
For the sequence TAAATG, the binding signal in experiment [1] is 12.6 fold enrichment; in experiment [2], 1.9 fold enrichment; in the experiment with BARHL2 DBD T278V (EMX1) it was 5.9 fold enrichment; in experiment [3], 5 fold enrichment; with BARHL2 DBD T285M (NANOG), 3.4 fold enrichment; in experiment [4], 4.3 fold enrichment. For the same sequence, the binding signal in experiment [5] was determined as 3.3 fold enrichment; in experiment [6] it was 2.2 fold enrichment; in experiment [7], 2.9 fold enrichment; in experiment [8], 3 fold enrichment; in experiment [9], 3.2 fold enrichment; in experiment [10], 4 fold enrichment. Besides, the figures for the binding signal (in experiment [11]; with BARHL2 DBD T285A (LBX1)) were 2 fold enrichment and 4.1 fold enrichment, respectively.
For the sequence TAATGG, the binding signal in experiment [1] worked out at 7.8 fold enrichment; in [2] it was 1.9 fold enrichment; in the experiment with BARHL2 DBD T278V (EMX1), 7.6 fold enrichment; in [3], 8 fold enrichment; in the experiment with BARHL2 DBD T285M (NANOG) it was 6.2 fold enrichment; in experiment [4], 7.7 fold enrichment. In addition, the binding signal in [5] amounted to 9.1 fold enrichment; in experiment [6], 3.7 fold enrichment; in experiment [7] it was 8.4 fold enrichment; in experiment [8], 7.6 fold enrichment; in experiment [9], 6.2 fold enrichment; in experiment [10], 8.1 fold enrichment. For the same sequence, the binding signal in experiment [11] was 7 fold enrichment; with BARHL2 DBD T285A (LBX1) it was 4.7 fold enrichment.
Turning to TAACCG, the binding signal was found to be 2.1 fold enrichment in experiment [1]; 2 fold enrichment in experiment [2]; 1.6 fold enrichment with BARHL2 DBD T278V (EMX1); 1.5 fold enrichment in experiment [3]; 2.3 fold enrichment with BARHL2 DBD T285M (NANOG); 3.7 fold enrichment in [5]. Besides, the binding signal in experiment [6] worked out at 1.9 fold enrichment; in experiment [7] it was 1.5 fold enrichment; in experiment [8] it was 1.5 fold enrichment; in [9] it was 1.9 fold enrichment; in experiment [10] it was 1.7 fold enrichment; in experiment [11] it was 4.1 fold enrichment. The binding signal is 3.5 fold enrichment with BARHL2 DBD T285A (LBX1) and 4.9 fold enrichment in experiment [12].
On to TAAGTG, for which the binding signal in [1] is 6.2 fold enrichment; in experiment [2], 8.6 fold enrichment; with BARHL2 DBD T278V (EMX1), 5.9 fold enrichment; in experiment [3], 6.1 fold enrichment; with BARHL2 DBD T285M (NANOG), 4.4 fold enrichment; in experiment [4] it was 4 fold enrichment. Also, the binding signal in experiment [5] stood at 2.5 fold enrichment; in experiment [6], 3.7 fold enrichment; in experiment [7], 5 fold enrichment; in [8], 4.4 fold enrichment; in [9] it was 6.4 fold enrichment; in experiment [10], 6.2 fold enrichment. Also, the binding signal in [11] was determined as 2.6 fold enrichment; with BARHL2 DBD T285A (LBX1), 6.1 fold enrichment; in [12], 1.3 fold enrichment.
Regarding TAAGCG, the binding signal in experiment [1] came out at 3 fold enrichment; in [2], 2.4 fold enrichment; with BARHL2 DBD T278V (EMX1), 3.2 fold enrichment; in experiment [3], 2.4 fold enrichment; with BARHL2 DBD T285M (NANOG), 3.6 fold enrichment; in experiment [5], 1.4 fold enrichment. Further, the binding signal in experiment [6] is 1.9 fold enrichment; in [7], 2.4 fold enrichment; in [8], 2.7 fold enrichment; in [9] it was 1.8 fold enrichment; in [10], 1.9 fold enrichment; in experiment [11] it was 1.6 fold enrichment. Moreover, the binding signal in the experiment with BARHL2 DBD T285A (LBX1) is 2.9 fold enrichment.
Regarding TAAACG, the binding signal was 28 fold enrichment in [1]; 4 fold enrichment in [2]; 7.8 fold enrichment in the experiment with BARHL2 DBD T278V (EMX1); 6.6 fold enrichment in experiment [3]; 3.8 fold enrichment with BARHL2 DBD T285M (NANOG); 2.4 fold enrichment in experiment [4]. The binding signal in experiment [5] amounted to 2.8 fold enrichment; in experiment [6] it was 3.3 fold enrichment; in [7], 2.5 fold enrichment; in [8], 3.1 fold enrichment; in experiment [9] it was 3.7 fold enrichment; in [10], 4.7 fold enrichment. The binding signal in [11] came out at 2.4 fold enrichment; with BARHL2 DBD T285A (LBX1), 6.3 fold enrichment; in experiment [12], 1.6 fold enrichment.
